Data published in PubChem BioAssay (EPA / NIEHS).
Where “and” joins values, the source holds several entries; their conditions need not be identical. Equal entries are not always repeated. Calls of active or inactive are those of the source. The calls were made as follows: active = hit-call score of the fitted dose curve at least 0.9, where 1 is the maximum; inactive = score below 0.9.

Legend:
[1] = read-out: C-C motif chemokine 2 (Homo sapiens) (UniProt P13500); assay: BSK_KF3CT_MCP1: BioMAP Diversity Plus: KF3CT Assay for Monocyte Chemoattractant Protein 1 (MCP1/CCL2) Biomarker Activity (AID 2283073); conditions: primary human keratinocytes with fibroblasts; actives raise or lower the signal
How it was run: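 Human keratinocyte plus foreskin fibroblast primary co-culture exposed to chemical for 24 h. MCP-1 levels measured by ELISA. Bidirectional curve fitting relative to DMSO negative control as baseline.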

[2] = read-out: Matrix Metallopeptidase 9 (MMP9), MMP9 (gene 4318); assay: BSK_KF3CT_MMP9: BioMAP Diversity Plus: KF3CT Assay for Matrix Metallopeptidase 9 (MMP9) Biomarker Activity (AID 2283074); conditions: primary human keratinocytes with fibroblasts; actives raise or lower the signal;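 as to AC50: MMP9 protein level quantified by ELISA in the co-culture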
How it was run: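 ELISA read-out of MMP-9 at 24 h post-dosing in a co-culture of human skin keratinocytes and foreskin fibroblasts. Gain or loss of signal was fitted in both directions against DMSO.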

[3] = read-out: urokinase plasminogen activator (uPA), PLAU (gene 5328); assay: BSK_KF3CT_uPA: BioMAP Diversity Plus: KF3CT Assay for urokinase plasminogen activator (uPA) Biomarker Activity (AID 2283075); conditions: primary human keratinocytes with fibroblasts; actives raise or lower the signal
How it was run: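 Skin co-culture (keratinocytes + foreskin fibroblasts), human primary; 24 h post-dose; uPA by ELISA; gain/loss fit vs DMSO baseline.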

CD40, CD40 (gene 958) = assay: BSK_LPS_CD40: BioMAP Diversity Plus: LPS Assay for CD40 Biomarker Activity (AID 2283076); conditions: primary human HUVEC with PBMC; actives raise or lower the signal
How it was run: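 Primary human umbilical vein endothelial cells co-cultured with peripheral blood mononuclear cells, LPS-stimulated, were dosed with chemical and read 24 h later. CD40 levels were measured by ELISA and fitted bidirectionally against DMSO as negative control and baseline.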

[4] = read-out: E-selectin (Homo sapiens) (UniProt P16581); assay: BSK_LPS_Eselectin: BioMAP Diversity Plus: LPS Assay for Eselectin Biomarker Activity (AID 2283077); conditions: primary human HUVEC with PBMC; actives raise or lower the signal
How it was run: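 Human umbilical vein endothelial cells co-cultured with peripheral blood mononuclear cells under LPS stimulation; E-selectin measured by ELISA 24 h after chemical dosing. Activity fitted bidirectionally against DMSO as negative control and baseline.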

[5] = read-out: Interleukin-8 (IL8), CXCL8 (gene 3576); assay: BSK_LPS_IL8: BioMAP Diversity Plus: LPS Assay for Interleukin-8 (IL8) Biomarker Activity (AID 2283078); conditions: primary human HUVEC with PBMC; actives raise or lower the signal
How it was run: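 Human umbilical vein endothelial cells co-cultured with PBMC were stimulated with LPS; IL-8 levels were measured by ELISA 24 h after chemical dosing. Activity was fitted bidirectionally against DMSO as negative control and baseline.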

[6] = BSK_LPS_SRB: Viability Assessment in the BioMAP Diversity Plus: LPS Assay (AID 2283079); conditions: primary human HUVEC with PBMC;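 also: total protein by sulforhodamine B absorbance as a cytotoxicity measure; measured one day after compound addition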
How it was run: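 Human umbilical vein endothelial cells co-cultured with PBMC (LPS system) were dosed for 24 h. Total protein was stained with 0.1% sulforhodamine B after 10% TCA fixation, read at 560 nm, and fitted bidirectionally against DMSO baseline.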

[7] = read-out: Monocyte Chemoattractant Protein-1 (MCP1), CCL2 (gene 6347); assay: BSK_LPS_MCP1: BioMAP Diversity Plus: LPS Assay for Monocyte Chemoattractant Protein-1 (MCP1) Biomarker Activity (AID 2283081); conditions: primary human HUVEC with PBMC; actives raise or lower the signal;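 as to AC50: co-culture stimulated with LPS; secreted MCP-1 protein quantified by ELISA in culture supernatant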
How it was run: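 HUVEC plus PBMC co-culture (human primary cells, LPS system) exposed to test chemical for 24 h; MCP-1 measured by ELISA. Bidirectional curve fitting against DMSO baseline; parallel SRB total-protein staining flags overt cytotoxicity.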

[8] = read-out: Interleukin-1 alpha (IL1a), IL1A (gene 3552); assay: BSK_LPS_IL1a: BioMAP Diversity Plus: LPS Assay for Interleukin-1 alpha (IL1a) Biomarker Activity (AID 2283080); conditions: primary human HUVEC with PBMC; actives raise or lower the signal
How it was run: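 Human umbilical vein endothelial cells co-cultured with peripheral blood mononuclear cells were LPS-stimulated and exposed to test chemicals for 24 h. IL-1 alpha was quantified by ELISA, with bidirectional curve fitting against DMSO as the negative control and baseline.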

Chain of E-selectin (Homo sapiens) (P16581 whole entry, looked up): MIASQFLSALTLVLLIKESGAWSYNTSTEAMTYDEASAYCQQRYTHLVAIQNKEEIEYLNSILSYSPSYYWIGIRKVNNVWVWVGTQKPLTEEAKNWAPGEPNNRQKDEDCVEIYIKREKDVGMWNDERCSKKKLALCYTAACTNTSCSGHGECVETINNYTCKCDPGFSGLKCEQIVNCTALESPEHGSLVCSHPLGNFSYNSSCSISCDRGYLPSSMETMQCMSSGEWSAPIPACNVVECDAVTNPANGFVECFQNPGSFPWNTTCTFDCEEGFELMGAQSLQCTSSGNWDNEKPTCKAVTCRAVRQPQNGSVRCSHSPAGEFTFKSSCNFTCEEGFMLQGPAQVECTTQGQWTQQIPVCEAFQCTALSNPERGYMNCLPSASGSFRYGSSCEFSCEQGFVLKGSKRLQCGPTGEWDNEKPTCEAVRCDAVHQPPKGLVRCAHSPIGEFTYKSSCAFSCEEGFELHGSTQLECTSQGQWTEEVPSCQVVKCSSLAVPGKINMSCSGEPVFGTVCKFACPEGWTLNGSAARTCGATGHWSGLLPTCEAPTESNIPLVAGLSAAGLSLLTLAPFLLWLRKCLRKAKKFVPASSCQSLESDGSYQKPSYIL

COC(=O)CCC(F)(F)C(F)(F)C(F)(F)C(F)(F)F
outcome [1]: inactive
outcome [2]: inactive
outcome [3]: inactive
outcome (CD40, CD40 (gene 958)): inactive
outcome [4]: inactive
outcome [5]: inactive
outcome [6]: inactive
outcome [7]: inactive

FC(F)(F)C(F)(F)C(F)(F)C(F)(F)C(F)(F)C(F)(F)C(F)(F)Br
outcome [1]: inactive
outcome [2]: inactive
outcome [3]: inactive
outcome (CD40, CD40 (gene 958)): inactive
outcome [4]: inactive
outcome [5]: inactive
outcome [8]: inactive
outcome [7]: inactive

CCCCC(CC)COP(=O)(O)OCC(CC)CCCC (stereo unspecified)
AC50 [1]: 31.2 µM (active) and 20 µM (active)
AC50 [2]: 29.5 µM (active) and 36.8 µM (active)
outcome [3]: inactive
outcome (CD40, CD40 (gene 958)): inactive
outcome [4]: inactive
outcome [5]: inactive
outcome [6]: inactive
outcome [7]: inactive

O=C(O)C(F)(F)C(F)(F)C(F)(F)C(F)(F)C(F)(F)C(F)(F)C(F)(F)C(F)(F)C(F)(F)C(F)(F)C(F)(F)C(F)(F)F
outcome [1]: inactive
outcome [2]: inactive
outcome [3]: inactive
outcome (CD40, CD40 (gene 958)): inactive
outcome [4]: inactive
outcome [5]: inactive
outcome [8]: inactive
outcome [7]: inactive

O=S(=O)(OCC(F)F)C(F)(F)F
outcome [1]: inactive
outcome [2]: inactive
outcome [3]: inactive
outcome (CD40, CD40 (gene 958)): inactive
outcome [4]: inactive
outcome [5]: inactive
outcome [7]: inactive

O=C(O)C(F)(F)C(F)(F)C(F)F
outcome [1]: inactive
outcome [2]: inactive
outcome [3]: inactive
outcome (CD40, CD40 (gene 958)): inactive
outcome [4]: inactive
outcome [5]: inactive
outcome [6]: inactive
outcome [8]: inactive
outcome [7]: inactive

C=CC(=O)OCC(F)(F)C(F)(F)C(F)(F)C(F)(F)C(F)(F)C(F)(F)C(F)(F)F
outcome [1]: inactive
outcome [2]: inactive
outcome [3]: inactive
outcome (CD40, CD40 (gene 958)): inactive
outcome [4]: inactive
outcome [5]: inactive
outcome [7]: inactive

FC(F)(F)C(F)(F)C(F)(F)C(F)(F)C(F)(F)C(F)(F)CC1CO1 (stereo unspecified)
outcome [1]: inactive
outcome [2]: inactive
outcome [3]: inactive
outcome (CD40, CD40 (gene 958)): inactive
outcome [4]: inactive
outcome [5]: inactive
outcome [6]: inactive
outcome [7]: inactive

O=C(O)C(F)(F)C(F)(F)OC(F)(F)F
outcome [1]: inactive
outcome [2]: inactive
outcome [3]: inactive
outcome (CD40, CD40 (gene 958)): inactive
outcome [4]: inactive
outcome [5]: inactive
outcome [6]: inactive
outcome [7]: inactive

C=CC(F)(F)C(F)(F)C(F)(F)C(F)(F)C(F)(F)C(F)(F)C(F)(F)C(F)(F)F
outcome [1]: inactive
outcome [2]: inactive
outcome [3]: inactive
outcome (CD40, CD40 (gene 958)): inactive
outcome [4]: inactive
outcome [5]: inactive
outcome [8]: inactive
outcome [7]: inactive

FC(F)(Br)C(F)(F)C(F)(F)C(F)(F)C(F)(F)C(F)(F)Br
outcome [1]: inactive
outcome [2]: inactive
outcome [3]: inactive
outcome (CD40, CD40 (gene 958)): inactive
outcome [4]: inactive
outcome [5]: inactive
outcome [6]: inactive
outcome [8]: inactive
outcome [7]: inactive

O=C(O)C(F)(OC(F)(F)C(F)(OC(F)(F)C(F)(OC(F)(F)C(F)(F)C(F)(F)F)C(F)(F)F)C(F)(F)F)C(F)(F)F (stereo unspecified)
outcome [1]: inactive
outcome [2]: inactive
outcome [3]: inactive
outcome (CD40, CD40 (gene 958)): inactive
outcome [4]: inactive
outcome [5]: inactive
outcome [6]: inactive
outcome [7]: inactive

OCCCC(F)(F)C(F)(F)C(F)(F)F
outcome [1]: inactive
outcome [2]: inactive
outcome [3]: inactive
outcome (CD40, CD40 (gene 958)): inactive
outcome [4]: inactive
outcome [5]: inactive
outcome [8]: inactive
outcome [7]: inactive

FC(F)(F)C(F)(F)CNCC(F)(F)C(F)(F)F
outcome [1]: inactive
outcome [2]: inactive
outcome [3]: inactive
outcome (CD40, CD40 (gene 958)): inactive
outcome [4]: inactive
outcome [5]: inactive
outcome [6]: inactive
outcome [7]: inactive

CC(C)(C)C(=O)CC(=O)C(F)(F)C(F)(F)C(F)(F)F
outcome [1]: inactive
outcome [2]: inactive
outcome [3]: inactive
outcome (CD40, CD40 (gene 958)): inactive
outcome [4]: inactive
outcome [5]: inactive
outcome [6]: inactive
outcome [7]: inactive

C=C(C)C(=O)OCC(F)(F)C(F)(F)C(F)(F)F
outcome [1]: inactive
outcome [2]: inactive
outcome [3]: inactive
outcome (CD40, CD40 (gene 958)): inactive
outcome [4]: inactive
outcome [5]: inactive
outcome [6]: inactive
outcome [7]: inactive

FC(F)(F)C(F)(F)C(F)(F)C(F)(F)C(F)(F)C(F)(F)CCS
outcome [1]: inactive
outcome [2]: inactive
outcome [3]: inactive
outcome (CD40, CD40 (gene 958)): inactive
outcome [4]: inactive
outcome [5]: inactive
outcome [8]: inactive
outcome [7]: inactive

C=CC(=O)OCC(F)(F)C(F)(F)C(F)(F)C(F)(F)COC(=O)C=C
AC50 [1]: 10.9 µM (active) and 15.4 µM (active)
AC50 [2]: 30.9 µM (active) and 21.6 µM (active)
AC50 [3]: 33.8 µM (active) and 37 µM (active)
AC50 (CD40, CD40 (gene 958)): 12.2 µM (active) and 18.5 µM (active)
AC50 [4]: 17.3 µM (active) and 17.6 µM (active)
AC50 [5]: 19.2 µM (active) and 16.7 µM (active)
AC50 [7]: 17.3 µM (active) and 19.4 µM (active)

FC1CC(F)(F)C(F)(F)C1(F)F (stereo unspecified)
outcome [1]: inactive
outcome [2]: inactive
outcome [3]: inactive
outcome (CD40, CD40 (gene 958)): inactive
outcome [4]: inactive
outcome [5]: inactive
outcome [8]: inactive
outcome [7]: inactive
